ChEMBL document CHEMBL3433997, “St. Jude Leishmania screening dataset” (2016)

Assays:
Format in all cases: functional
[1] = biological target: Solute carrier family 2, facilitated glucose transporter member 1 (Homo sapiens) (UniProt P11166); assay: ST_JUDE_LEISH: Cytotoxicity at 2uM final concentration against transgenic Leishmania Mexicana promastigotes LmGLUT1 that are glucose transport deficient and complemented with the human glucose transporter GLUT1. Activity is measured by DNA content using SYBR green in vitro
Chain of Solute carrier family 2, facilitated glucose transporter member 1 (Homo sapiens) (P11166 whole entry): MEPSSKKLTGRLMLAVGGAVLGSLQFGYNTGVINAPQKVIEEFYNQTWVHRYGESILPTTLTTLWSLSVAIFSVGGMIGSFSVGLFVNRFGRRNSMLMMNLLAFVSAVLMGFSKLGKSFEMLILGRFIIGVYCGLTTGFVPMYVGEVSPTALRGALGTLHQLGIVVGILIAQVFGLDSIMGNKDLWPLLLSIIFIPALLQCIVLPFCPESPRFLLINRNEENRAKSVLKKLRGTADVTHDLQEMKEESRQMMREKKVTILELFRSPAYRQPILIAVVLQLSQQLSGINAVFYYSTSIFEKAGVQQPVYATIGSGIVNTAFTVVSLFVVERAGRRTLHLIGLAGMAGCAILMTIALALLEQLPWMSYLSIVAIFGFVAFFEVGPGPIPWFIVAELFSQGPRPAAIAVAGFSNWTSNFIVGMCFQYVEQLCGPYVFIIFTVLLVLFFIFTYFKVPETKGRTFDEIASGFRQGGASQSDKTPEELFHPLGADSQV

[2] = biological target: Hexose transporter 1 (Plasmodium falciparum) (UniProt O97467); assay: ST_JUDE_LEISH: Cytotoxicity at 2uM final concentration against transgenic Leishmania Mexicana promastigotes LmPfHT that are glucose transport deficient and complemented with the Plasmodium falciparum hexose transporter. Activity is measured by DNA content using SYBR green in vitro
[3] = biological target: Glucose transporter (Leishmania mexicana) (UniProt O61059); assay: ST_JUDE_LEISH: Cytotoxicity at 2uM final concentration against transgenic Leishmania Mexicana promastigotes LmGT2 that are glucose transport deficient and complemented with the L. Mexicana glucose transporter 2. Activity is measured by DNA content using SYBR green in vitro

Structure (SMILES)	inhibition [1] [%]	inhibition [2] [%]	inhibition [3] [%]
CCOC(=O)c1cn(CC)c2cc(N(C)CCc3ccc(OC)c(OC)c3)c(F)cc2c1=O	2.15	1.21	1.68
N#Cc1ccc2c(c1)CCN(CCC1CCC(NC(=O)/C=C/c3c[nH]c4ccc(F)cc34)CC1)CC2 (stereo not given)	0.97	3.57	2.6
CCN(CC)c1ccccc1CNC(=O)c1cc(Cl)c(N)cc1OC	9.4	9.03	8.59
CCOC(=O)c1ccc(-c2c(C(F)(F)F)noc2-c2cc(CC)c(OC)cc2O)o1	3.34	2.22	1.45
CCCCCCN1CCC(NCc2cccc([N+](=O)[O-])c2)CC1	3.72	5.68	4.96
O=C1C2C(c3ccc(Cl)c(Cl)c3)N3CC(OCc4ccccc4)CC3(C(=O)O)C2C(=O)N1c1ccc(Br)cc1 (stereo not given)	4.62	4.75	3.46
CCc1ccccc1NC(=O)CN1CCN(c2ncnc3scc(-c4ccc(F)cc4)c23)CC1	1.81	3.65	2.87
COC(=O)c1ccc(Nc2nccc(Nc3ccc(Oc4ccccc4)cc3)n2)cc1	5.22	9.95	2.57
COc1ccc2[nH]ccc(=NN=Cc3ccccc3F)c2c1	7.58	7.67	7.56
Cc1cc(Br)c(OCCCON2C(=N)N=C(N)NC2(C)C)c(Br)c1	2.66	4.88	1.2
CCc1nc(N)nc(N)c1CCCOc1ccccc1Cl	3.15	2.69	-0.4
O=S(=O)(c1c(Cl)cccc1Cl)N1CCCCC(c2ccc(C(F)(F)F)cc2)=N1	2.16	4.23	4.51
COc1ccc2nccc([C@@H](O)CN3CCC(NCc4ccc5scnc5c4)CC3)c2c1	3.81	2.6	3.04
COc1cc2ncnc(Nc3ccc4nc(-c5ccccc5)[nH]c4c3)c2cc1OC	4.22	3.9	2
COc1ccc2nccc([C@H](O)CN3CCC(NCc4ccc5c(c4C)OCCO5)CC3)c2n1	41	59.7	69.1
O=C(/C=C/c1ccc(Cl)c(Cl)c1)NCCCCCN1CCC(NC(=O)Nc2ccc(C(F)(F)F)cc2)C1 (stereo not given)	-0.17	-0.88	-3.22
CCN(CC)CCN(Cc1ccc(-c2ccc(C(F)(F)F)cc2)cc1)C(=O)Cn1c(CCc2ccc(F)c(F)c2F)nc(=O)c2cccnc21	0.59	0.44	-0.8
CC(C)NCc1ccc(-c2ccc(-c3nc4cc(C(F)(F)F)ccc4[nH]3)cc2)cc1	1.09	-1.61	2.69
CC(=O)c1c(Nc2c(C)cc(C)cc2C)oc(C)cc1=O	3.7	5.4	3.1
CCCCCOc1ccc(C(O)C(CCC(CN2CCCCCC2)C(O)c2ccc(OCCCCC)cc2)CN2CCCCCC2)cc1 (stereo not given)	3.22	2.73	1.43
CN1CCN(CCCN(Cc2csc(-c3ccc(CNCc4ccccc4)cc3)n2)S(=O)(=O)c2ccccc2)CC1	12.2	15.3	4.53
O=C(Nc1cccc(-c2cccc(CN3CCCC3)c2)c1)c1ccc(Cl)cc1	1.55	1.32	3.94
NC1CCN(c2nc(NCCc3ccc(O)cc3)nc(NCc3ccccc3-c3ccc(C(F)(F)F)cc3)n2)CC1	4.18	3.01	2.19
c1ccc(CN2CCCN(c3ccc4c(c3)CCN(Cc3ccc(-c5ncc[nH]5)cc3)CC4)CC2)cc1	2.8	3.96	0.68
O=[N+]([O-])c1cccc(NC(=S)N2CCCN(Cc3ccc(C(F)(F)F)cc3)CC2)c1	2.92	4.79	3.25

Structure (SMILES)	inhibition [1] [%]	inhibition [2] [%]	inhibition [3] [%]
NS(=O)(=O)c1ccccc1Nc1nc(Nc2ccc(N3CCOCC3)cc2)nc2c1CCC2	11.1	4.49	3.91
CC(=O)N(C)c1cccc(C(=O)Nc2cccc(-c3cccc(-c4nc5cc(C(F)(F)F)ccc5[nH]4)c3)c2)c1	12.3	12	5.52
Cc1noc(C)c1-c1ccc2c(Nc3ccccc3C(C)(C)C)c(C(=O)NCc3ccccc3)cnc2c1	6.6	7.11	3.62
CN(C)CCNCc1ccc(-c2ccc(-c3nc4ccccc4[nH]3)s2)cc1	13.7	14.5	12.8
CC1CCCN(Cc2c(O)ccc3c(O)c(-c4nc5ccccc5s4)c(=N)oc23)C1 (stereo not given)	3.47	8.25	0.96
CC(C)(C)c1ccc(CN2CCC(CNC(=O)c3cc(-c4ccccc4F)cs3)C2)cc1 (stereo not given)	-1.08	-2.3	0.9
COc1ccc(NC(=O)NC2CCN(CCCOc3ccnc4cc(Cl)ccc34)C2)cc1OC (stereo not given)	-0.88	-0.13	-0.69
CC(=O)Nc1sc(C)c(C)c1CN1CCc2ccccc2C1	-0.17	0.49	-1.3
COc1ccc2[nH]c(C)cc(=NN=Cc3ccc(Cl)cc3)c2c1	6.05	6.41	-0.5
COc1ccc2nccc([C@@H](O)CN3CCC(NCc4ccc5nnsc5c4)CC3)c2c1	-1.03	0.44	-0.67
NC(=O)c1cccc(CNCc2ccc(-c3cccc(-c4nc5ccccc5[nH]4)c3)cc2)c1	5.8	5.87	5.4
CC(C)(C)c1ccc2[nH]c(-c3ccc(C(=O)NC4CCN(Cc5ccccc5)CC4)s3)nc2c1	3.39	2.69	1.79
O=C(Nc1cccc(CN2CCCN(Cc3ccc(O)cc3)CC2)c1)c1cc(F)cc(F)c1	3.19	1.64	-5.2
Cc1cccc2nc(-c3cccc(-c4ccc(NC(=O)C(C)CN5CCOCC5)cc4)c3)[nH]c12 (stereo not given)	3.62	2.93	4.9
Cc1cccc2nc(-c3cccc(-c4ccc(NC(=O)Cc5c[nH]cn5)cc4)c3)[nH]c12	-1.66	-0.73	-0.58
COc1ccc(Cl)cc1NC(=O)C(C)N1CCN(S(=O)(=O)c2ccccc2F)CC1 (stereo not given)	4.36	3.53	3.44
CC(C)(C)c1nn(-c2ccccc2)c2[nH]c(=O)c(CNC3CCCC3)cc12	3.76	1.66	2.65
COc1ccc2nccc([C@@H](O)CN3CCC(NCc4cc5oc(=O)n(C)c5cc4F)CC3)c2c1	0.9	0.07	0.86
COc1ccc(-c2ccc(NC(=O)c3cccc(Cl)c3)c(F)c2)cc1CNC(C)C	9.29	7.16	4.55
O=C(Nc1cccnc1)c1cc(-c2cccnc2)nc2ccc(Br)cc12	7.01	1.51	-1.18
CCc1sc(-c2cc(Cl)ccc2OC)nc1C(=O)NCCN1CCCCC1	4.48	4.06	4.96
COc1cccc2cc(C(=O)N[C@@H](CC(C)C)C(=O)N[C@H](C=NN(C)C(=O)OC(C)(C)C)Cc3ccccc3)oc12	5.65	7.62	5.03
Cn1nccc1C(=O)NCCNCc1cccc(-c2ccc(-c3nc4ccccc4[nH]3)s2)c1	-0.55	-0.8	-1.72
CCC(CC)(CCC#N)CN(C[C@@H](O)[C@H](Cc1ccccc1)NC(=O)OC(C)(C)C)S(=O)(=O)c1ccc(OC)cc1	-0.65	0.74	0.65
CN1CCCC1CCNC(=O)[C@H](CC1CCCCC1)NC(=O)c1ccc(O)c(-c2ccc(Cl)c(Cl)c2)c1 (stereo not given in full)	8.26	10.3	6.63
